# From the supplement of paper PMC6897291
# Columns and labels:
# [1] = test system: RIVA; assay: growth inhibition by drug plus 177Lu-lilotomab satetraxetan (1 - RLU/untreated control) (fraction); higher = stronger inhibition; conditions: 177Lu-lilotomab satetraxetan 0.5 ug/ml
# Summary of the method: (§1)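 RIVA or U-2932 cells, untreated or pretreated 18 h with a radiolabelled anti-CD37 antibody conjugate (~600 MBq/mg; 0.5 µg/ml RIVA, 1 µg/ml U-2932), were washed and seeded at 3,000 cells/well on plates pre-printed with the Selleck Cambridge Cancer Compound library. Doses were 10/100 nM (RIVA) or 10/1,000 nM (U-2932). RealTime-Glo luminescence was read daily from day 3 after 1 h at 37°C. Growth inhibition is 1 − RLU/mean of 48 untreated no-drug wells per plate.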
# [2] = test system: U-2932; assay: growth inhibition by drug alone (1 - RLU/untreated control) (fraction); higher = stronger inhibition; conditions: 177Lu-lilotomab satetraxetan 0 ug/ml
# Summary of the method: as §1
# [3] = test system: RIVA; assay: as above; conditions: 177Lu-lilotomab satetraxetan 0 ug/ml
# Summary of the method: as §1
# [4] = test system: U-2932; assay: growth inhibition by drug plus 177Lu-lilotomab satetraxetan (1 - RLU/untreated control) (fraction); higher = stronger inhibition; conditions: 177Lu-lilotomab satetraxetan 1 ug/ml
# Summary of the method: as §1
SMILES,"growth inhibition by drug plus 177Lu-lilotomab satetraxetan ([1]; 100 nM, time (day): 5)","growth inhibition by drug plus 177Lu-lilotomab satetraxetan ([1]; 100 nM, time (day): 6)","growth inhibition by drug alone ([2]; 10 nM, time (day): 3)","growth inhibition by drug alone ([2]; 10 nM, time (day): 4)","growth inhibition by drug alone ([2]; 10 nM, time (day): 5)","growth inhibition by drug alone ([2]; 10 nM, time (day): 6)","growth inhibition by drug alone ([2]; 1000 nM, time (day): 3)","growth inhibition by drug alone ([2]; 1000 nM, time (day): 4)","growth inhibition by drug alone ([2]; 1000 nM, time (day): 5)","growth inhibition by drug alone ([2]; 1000 nM, time (day): 6)","growth inhibition by drug alone ([3]; 10 nM, time (day): 3)","growth inhibition by drug alone ([3]; 10 nM, time (day): 4)","growth inhibition by drug alone ([3]; 10 nM, time (day): 5)","growth inhibition by drug alone ([3]; 10 nM, time (day): 6)","growth inhibition by drug alone ([3]; 100 nM, time (day): 3)","growth inhibition by drug alone ([3]; 100 nM, time (day): 4)","growth inhibition by drug alone ([3]; 100 nM, time (day): 5)","growth inhibition by drug alone ([3]; 100 nM, time (day): 6)","growth inhibition by drug plus 177Lu-lilotomab satetraxetan ([4]; 10 nM, time (day): 3)","growth inhibition by drug plus 177Lu-lilotomab satetraxetan ([4]; 10 nM, time (day): 4)","growth inhibition by drug plus 177Lu-lilotomab satetraxetan ([4]; 10 nM, time (day): 5)","growth inhibition by drug plus 177Lu-lilotomab satetraxetan ([4]; 10 nM, time (day): 6)","growth inhibition by drug plus 177Lu-lilotomab satetraxetan ([4]; 1000 nM, time (day): 3)","growth inhibition by drug plus 177Lu-lilotomab satetraxetan ([4]; 1000 nM, time (day): 4)","growth inhibition by drug plus 177Lu-lilotomab satetraxetan ([4]; 1000 nM, time (day): 5)","growth inhibition by drug plus 177Lu-lilotomab satetraxetan ([4]; 1000 nM, time (day): 6)","growth inhibition by drug plus 177Lu-lilotomab satetraxetan ([1]; 10 nM, time (day): 3)","growth inhibition by drug plus 177Lu-lilotomab satetraxetan ([1]; 10 nM, time (day): 4)","growth inhibition by drug plus 177Lu-lilotomab satetraxetan ([1]; 10 nM, time (day): 5)","growth inhibition by drug plus 177Lu-lilotomab satetraxetan ([1]; 10 nM, time (day): 6)","growth inhibition by drug plus 177Lu-lilotomab satetraxetan ([1]; 100 nM, time (day): 3)","growth inhibition by drug plus 177Lu-lilotomab satetraxetan ([1]; 100 nM, time (day): 4)"
COc1cc2nccc(Oc3ccc(NC(=O)C4(C(=O)Nc5ccc(F)cc5)CC4)cc3)c2cc1OC [XL-184 free base (Cabozantinib)],0.529,0.532,,,,,,,,,,,,,,,,,,,,,,,,,,,,,,
OCCn1cc(-c2ccc3c(c2)CC/C3=N\O)c(-c2ccncc2)n1,0.585,0.602,-0.0296,-0.0312,-0.153,-0.152,-0.112,-0.139,-0.146,-0.12,-0.166,-0.13,-0.183,-0.335,-0.39,-0.208,-0.171,-0.236,-0.00182,0.0536,0.0736,0.0788,-0.118,-0.0611,-0.0101,0.0758,0.513,0.569,0.578,0.59,0.436,0.551
Nc1nc(F)nc2c1ncn2[C@@H]1O[C@H](CO)[C@@H](O)[C@@H]1O [Fludarabine (Fludara)],0.573,0.585,0.0811,0.031,-0.102,-0.129,0.0221,0.000892,-0.0649,-0.0258,0.0792,0.0421,0.0106,-0.266,-0.264,-0.213,-0.187,-0.228,0.0486,0.0769,0.126,0.16,0.00481,0.105,0.131,0.185,0.546,0.58,0.591,0.585,0.504,0.553
"Nc1ccccc1NC(=O)c1ccc(CNC(=O)OCc2cccnc2)cc1 [Entinostat (MS-275, SNDX-275)]",0.628,0.595,0.036,0.00325,0.00221,0.0268,0.833,0.861,0.874,0.887,-0.0286,-0.0282,-0.046,-0.113,0.288,0.217,0.174,0.114,0.053,0.0586,0.0668,0.217,0.855,0.89,0.908,0.928,0.486,0.568,0.585,0.591,0.604,0.62
O=C(/C=C/c1cccnc1)NCCCCC1CCN(C(=O)c2ccccc2)CC1,0.991,0.991,0.935,0.894,0.825,0.783,0.982,0.985,0.984,0.985,0.983,0.983,0.982,0.979,0.981,0.982,0.982,0.98,0.909,0.859,0.812,0.758,0.984,0.985,0.986,0.988,0.991,0.991,0.99,0.99,0.99,0.99
C#CCN(C)CC1=Cc2ccccc2Oc2ccccc21,0.634,0.63,0.0712,0.0296,-0.0381,-0.0948,0.056,0.0596,0.000991,0.0366,-0.0236,-0.0211,-0.0438,-0.145,-0.121,-0.0828,-0.112,-0.138,0.0301,0.075,0.128,0.198,0.0289,0.0839,0.129,0.233,0.602,0.618,0.628,0.62,0.573,0.617
O=C(O)c1ccc2cc(-c3ccc(O)c(C45CC6CC(CC(C6)C4)C5)c3)ccc2c1,0.518,0.526,0.159,0.0954,-0.0581,-0.0515,0.757,0.836,0.861,0.877,0.00625,0.0377,-0.0188,-0.334,-0.285,-0.127,-0.181,-0.353,0.108,0.127,0.182,0.221,0.737,0.802,0.838,0.847,0.642,0.675,0.699,0.702,0.404,0.512
C[C@]1(O)C[C@@H](c2nc(-c3ccc4ccc(-c5ccccc5)nc4c3)c3c(N)nccn32)C1 [Linsitinib (OSI-906)],0.417,0.42,-0.0175,-0.0545,-0.0282,0.0189,-0.0281,-0.0257,-0.0322,0.0723,-0.215,-0.216,-0.261,-0.348,-0.356,-0.307,-0.329,-0.365,-0.0826,-0.0138,0.0354,0.14,-0.09,-0.0306,0.0298,0.223,0.4,0.48,0.495,0.5,0.283,0.4
Nc1nc2[nH]cc(CCc3ccc(C(=O)N[C@@H](CCC(=O)O)C(=O)O)cc3)c2c(=O)[nH]1 [Pemetrexed],0.436,0.408,-0.0147,-0.0188,-0.0965,-0.27,0.905,0.948,0.965,0.974,-0.121,-0.198,-0.281,-0.489,-0.293,-0.377,-0.377,-0.54,-0.058,-0.0226,0.000411,0.0568,0.893,0.951,0.97,0.979,0.279,0.458,0.483,0.497,0.325,0.44
CC(C)(C)c1ccc(S(=O)(=O)/C=C/C#N)cc1,0.508,0.495,0.0951,0.0673,-0.0262,-0.0534,0.386,0.401,0.352,0.365,-0.0115,-1.37e-05,-0.0516,-0.202,-0.0892,-0.063,-0.0854,-0.195,-0.0145,0.0216,0.0584,0.0727,0.517,0.565,0.534,0.533,0.438,0.555,0.567,0.581,0.452,0.513
Cc1ccc(C(=O)N(CCCN)[C@@H](c2nc3cc(Cl)ccc3c(=O)n2Cc2ccccc2)C(C)C)cc1,0.971,0.979,0.446,0.424,0.379,0.372,0.959,0.968,0.972,0.977,0.202,0.194,0.075,-0.26,0.918,0.931,0.939,0.943,0.393,0.409,0.426,0.465,0.965,0.973,0.98,0.984,0.652,0.647,0.659,0.655,0.94,0.962
CC(=O)Nc1nc(C)c(-c2ccc(Cl)c(S(=O)(=O)NCCO)c2)s1,0.448,0.434,0.075,0.0569,0.00221,-0.159,0.302,0.29,0.248,0.307,0.0212,0.026,-0.0187,-0.271,-0.0771,-0.0663,-0.1,-0.193,-0.0326,0.00318,0.0521,0.103,0.423,0.467,0.424,0.489,0.348,0.493,0.527,0.549,0.317,0.471
CNCc1ccc(-c2[nH]c3cc(F)cc4c3c2CCNC4=O)cc1,0.574,0.57,0.062,0.0535,0.0443,0.155,0.0442,0.0462,0.0516,0.0343,-0.0585,-0.0309,-0.0988,-0.165,-0.0509,-0.0204,-0.0791,-0.0893,0.05,0.0426,0.0882,0.222,0.0393,0.0885,0.124,0.238,0.384,0.514,0.55,0.578,0.507,0.54
CC#C[C@]1(O)CC[C@H]2[C@@H]3CCC4=CC(=O)CCC4=C3[C@@H](c3ccc(N(C)C)cc3)C[C@@]21C [Mifepristone (Mifeprex)],0.445,0.436,-0.0691,-0.0767,-0.047,0.0535,-0.0327,-0.0148,-0.0455,0.0917,-0.296,-0.283,-0.273,-0.268,-0.146,-0.253,-0.254,-0.235,-0.019,0.0308,0.0649,0.159,-0.0642,-0.00915,0.0416,0.233,0.413,0.477,0.486,0.497,0.391,0.438
COc1nc(-c2ccc3c(c2)OCO3)n(-c2ccc(NC(=O)CSc3ccccc3)cc2)n1 [SecinH3],0.437,0.419,-0.0611,-0.0455,-0.0236,0.124,-0.143,-0.0966,-0.134,-0.195,-0.242,-0.224,-0.27,-0.428,-0.311,-0.358,-0.334,-0.394,-0.0793,-0.0496,-0.0101,0.122,-0.197,-0.087,-0.0724,-0.0297,0.275,0.448,0.482,0.494,0.323,0.424
